# High-throughput results (PubChem BioAssay)
# ALOX12 inh = Primary qHTS assay for inhibitors of human arachidonate 12S-lipoxygenase (ALOX12): Round 2 | Polyunsaturated fatty acid lipoxygenase ALOX12 (Homo sapiens), P18054 | purified 12hLO, xylenol orange hydroperoxide absorbance | Potency, µM (doses to about 108 µM), most hits filed as inhibitors | actives 1.1% (n = 580,000) | AID 1671190, 2021
# Target sequence (P18054 whole entry, looked up): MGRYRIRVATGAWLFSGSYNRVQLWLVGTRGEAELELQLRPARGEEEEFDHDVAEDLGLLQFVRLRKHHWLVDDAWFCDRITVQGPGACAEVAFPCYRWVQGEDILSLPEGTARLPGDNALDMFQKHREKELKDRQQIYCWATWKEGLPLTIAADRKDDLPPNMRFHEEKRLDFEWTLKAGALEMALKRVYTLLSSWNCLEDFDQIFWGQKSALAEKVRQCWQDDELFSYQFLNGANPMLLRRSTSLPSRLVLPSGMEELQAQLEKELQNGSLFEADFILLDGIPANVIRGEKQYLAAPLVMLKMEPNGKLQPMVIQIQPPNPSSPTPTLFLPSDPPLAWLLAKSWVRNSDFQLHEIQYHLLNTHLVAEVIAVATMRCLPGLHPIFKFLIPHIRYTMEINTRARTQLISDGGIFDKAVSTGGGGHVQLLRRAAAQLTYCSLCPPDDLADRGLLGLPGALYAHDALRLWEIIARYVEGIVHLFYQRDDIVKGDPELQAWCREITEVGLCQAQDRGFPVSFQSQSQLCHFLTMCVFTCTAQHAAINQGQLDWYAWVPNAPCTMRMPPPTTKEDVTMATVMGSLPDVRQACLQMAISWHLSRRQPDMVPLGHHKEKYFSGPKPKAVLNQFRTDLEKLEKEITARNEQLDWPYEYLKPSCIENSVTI
#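 Purified human 12hLO (150 nM final) in 25 mM Hepes, 0.01% Triton X-100, pH 7.0 was preincubated 15 min at room temperature with compound. Then 40 uM arachidonic acid was added, 30 min. Hydroperoxide was read by Fe-XO absorbance ratio 573/405 nm.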
# gsp antag = qHTS for Antagonists of gsp, the Etiologic Mutation Responsible for Fibrous Dysplasia/McCune-Albright Syndrome: qHTS; gsp-mutant cells, cAMP HTRF, 30 min; Potency, µM (doses to about 76.9 µM), hits mostly inhibitors; actives 0.4% (n = 340,000); AID 624288, 2012; calls by dose curve; cell line not stated here;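 also: intracellular cAMP measured with PDE inhibitor Ro 20-1724 present during compound exposure; nearly all actives have a fitted effect of over 65% in size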
#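 G418-selected cells were plated in DMEM/10% FBS for 16-24 h at 37C, then treated with compounds plus the PDE inhibitor […] (300 uM solution added) for 30 min at 37C. Intracellular cAMP was measured by HTRF after 30 min lysis at room temperature.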
# Mito fusion act = qHTS Assay for Small Molecule Inhibitors of Mitochondrial Division or Activators of Mitochondrial Fusion; Potency, µM (titrated, usually from 46.1 µM), usual class: activators; AID 485298, 2010; S. cerevisiae fusion-defective mutant growth rescue, CellTiterGlo 48 h; actives 0.23% (n = 320,000); also: nearly all actives have a fitted effect of over 45% in size
#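 Read-out: ATP-based luminescence (CellTiterGlo, 10 min ambient) reporting growth of fusion-defective ts yeast after 48 hours at 37C on glycerol/ethanol YPEG medium in the presence of compound.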
# FUS suppressor = qHTS for Suppressors of FUS Proteinopathy: Primary screen using FUS-linked yeast assay. S. cerevisiae FUS-expressing, growth rescue, OD600, 24 h. Potency, µM (top dose mostly 76.6 µM), hits mostly activators. actives 0.24% (n = 390,000); also: nearly all actives have a fitted effect of over 55% in size
#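 Galactose (2%) drives FUS expression in yeast precultured in raffinose; seeding density OD 0.005. Test compounds incubated 24hr at 30C and 99% humidity before absorbance at 600 nm was measured.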
# gsp ag = qHTS for Agonist of gsp, the Etiologic Mutation Responsible for Fibrous Dysplasia/McCune-Albright Syndrome: qHTS | Potency, µM (top dose mostly 76.9 µM), hits mostly activators | actives 0.13% (n = 340,000) | gsp mutant cells, cAMP HTRF, 30 min | AID 624287, 2012; active = well fitted activation curve with a large enough effect; inconclusive = small, poorly fitted or top-dose-only effect, or another doubt; inactive = no such curve, though single readings can be large or run the other way; cell line not stated here;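 also: phosphodiesterase inhibitor Ro 20-1724 added with compounds to block cAMP breakdown; nearly all actives have a fitted effect of over 60% in size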
#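 Cells stably selected in G418 were plated at 2000/well, grown 16-24 hr, then given compounds in DMSO with the PDE inhibitor […] (300 uM solution added) for 30 min at 37C; cAMP was read by HTRF.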
# Hits are given with their value; - = inactive; ? = inconclusive; . = not tested or not shown; [ ] = another dose, or the depositor's remark. A selection: hits, their analogues and other compounds. The true share with any hit is near 1.6%. Unless noted, calls follow the shape of the dose curve; as a rule, active = well fitted curve in the direction sought with a large enough effect; inconclusive = small, poorly fitted or top-dose-only effect, or another doubt; inactive = no such curve, though single readings can be large; an effect the other way counts as inactive or inconclusive.
SMILES,ALOX12 inh,gsp antag,Mito fusion act,FUS suppressor,gsp ag
CCCCCn1c(Sc2ccc(C)cc2)nc2c1c(=O)[nH]c(=O)n2C,-,.,.,.,.
C=CCC(c1ccccc1)N(C(C)=O)c1ccco1 (stereo not given),-,-,25.1µM,-,?
CCCc1cc(C(=O)Nc2ccc(C(=O)c3ccccc3)cc2)n(C)n1,-,?,-,-,-
CC(C)(C)c1ccc(O)c(N)c1,.,.,-,.,.
CN(Cc1cccc(F)c1)C(=O)Cn1c(=O)c2c(ncn2C)n(C)c1=O,-,.,.,.,.
CC1=C[C@@H](CNCc2ccncc2)[C@H](C(C)C)C[C@H]1Cc1nnc(-c2ccc([N+](=O)[O-])cc2)o1,-,.,.,.,.
O=C(C1=C(O)C(=O)N(CC2CCCO2)C1c1cccnc1)c1ccco1 (stereo not given),?,-,-,-,?
CCC(c1cccs1)N1C(=O)[C@H]2CN(S(=O)(=O)c3cc(F)cc(F)c3)C[C@H]2C1=O (stereo not given in full),-,.,.,.,.
CC(C)c1ccc(NC(=O)c2snc3ccc(Cl)cc23)cc1,-,28µM,?,.,-
Cc1ccc(Cl)cc1N1CCN(C(=O)c2ccc(CS(=O)(=O)c3ccc(Br)cc3)o2)CC1,-,.,.,22µM,.
O=C(Nc1ccc(F)cc1)c1nc(S(=O)(=O)Cc2ccccc2)ncc1Cl,-,40µM,-,-,-
CC(=O)n1cc([C@H]2C=C(C(=O)NCc3ccccc3)O[C@@H](OCc3ccc(CO)cc3)C2)c2ccccc21,-,?,-,25µM,.
CCNC(=S)N/N=C/c1cccc(OCc2c(F)cccc2Cl)c1,40µM,-,-,.,-
CCN(CC)c1ccc(/C=N/N2CC(=O)NC2=S)cc1,3.5µM,-,-,-,-
O=C(NCCc1ccco1)C1CCN(c2ncc(C(F)(F)F)cc2Cl)CC1,-,.,.,.,.
Nc1nc(Cl)cc(N2CCCC2)n1,-,-,-,-,-[15.4 µM]
CCCc1noc(CN2C(=O)NC(c3ccccc3OC)C3=C2COC3=O)n1 (stereo not given),-,.,.,.,.
CCOC(=O)c1[nH]c(=S)n(-c2ccccc2)c1C(=O)OCC,7.08µM,.,.,-,-
COCCNC(=O)CN1C(=O)/C(=C/c2ccccc2)Oc2ccc(C(C)(C)C)cc21,-,28µM,20µM,-,-
CN(Cc1ccccc1)C(=O)c1oc(=O)c2ccccc2c1-c1ccccc1,-,-,?,.,-
CC1CCc2c(sc(NC(=O)CSc3ncnc4ccccc34)c2C#N)C1 (stereo not given),-,.,.,.,.
COC(=O)c1ccccc1-c1ccc(/C=N/Nc2nc(N3CCCC3)nc(N3CCCC3)n2)o1,-,25µM,-,?,-[15.4 µM]
O=C(Nc1ccc(Cl)c(Cl)c1)c1cccc(S(=O)(=O)NCc2cccnc2)c1,-,28.2µM,-,-,-[15.4 µM]
CCNC(=S)N1CCN(c2nc(CC)nc3sc4c(c23)CCCC4)CC1,-,25.1µM,-,-,-[15.4 µM]
CC(C)(C)OC(=O)NCc1ccc(NC(=O)c2nc[nH]c2C(=O)NCCN(CCNC(=O)c2[nH]cnc2C(=O)Nc2ccc(CNC(=O)OC(C)(C)C)cc2)CCNC(=O)c2[nH]cnc2C(=O)Nc2ccc(CNC(=O)OC(C)(C)C)cc2)cc1,-,-,.,8.91µM,-
SMILES,ALOX12 inh,gsp antag,Mito fusion act,FUS suppressor,gsp ag
Cc1nc2c(ccc3nc(NC(=O)C(c4ccccc4)c4ccccc4)sc32)s1,-,-,7.1µM,-,-
O=C(Nc1nc2ccccc2c(=O)s1)c1ccc(F)cc1Cl,-,-,-,-,14µM
Cc1cc2c(cc1C)-c1ccccc1C2=O,-,.,.,.,.
COc1cc(-c2nc3ccc(Cl)cn3c2Nc2ccc3c(c2)OCCO3)ccc1O,7.94µM,.,.,-,.
S=c1nc(-c2cccc(Cl)c2)[nH][nH]1,?,-,-,-,?
CC(C)(C)c1nc(CN2CCCC2)cs1,-,.,.,.,.
COc1cc(/C=C2/C(=O)ON=C2c2ccccc2)ccc1O,?,-,-,-,-
